According to PubChem BioAssay:
Calls of active or inactive are those of the source.

What was measured:
[1] = E. coli DRC41 culture turbidity changes, primary screen, E. coli filamentation inducer project, strain DRC41, OD650, 48 h (AID 1152);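 also: E. coli MC1000 strain DRC41 lacking acrAB efflux pump and sulA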; conditions: E. coli DRC41 (acrAB sulA), higher = more signal, called active from +8 up or from −8 down
[2] = small-molecule binders of probe aLefty1, primary screen, biochemical, small-molecule microarray, 635/667 nm fluorescence (AID 1153); conditions: higher = more signal;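 also: score merges spot fluorescence with signal-to-noise ratio from the scanned slide images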
[3] = PSAC antagonists in infected red cells, primary screen, cell-based, P. falciparum Indochina, OD700, 1 h (AID 1154); conditions: P. falciparum Indochina infected RBC osmotic lysis, higher = more signal, called active from +8 up or from −8 down
[4] = PSAC antagonists in infected red cells, primary screen, cell-based, P. falciparum Indochina, OD700, 2 h (AID 1155);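 also: lysis reports solute entry through the parasite surface anion channel PSAC; channel blockers reduce lysis of infected cells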; conditions: P. falciparum Indochina infected erythrocytes, osmotic lysis OD700; higher = more signal, called active from +8 up or from −8 down
[5] = osmotic lysis modulators in infected erythrocytes, primary screen, PSAC antagonist project, cell-based, P. falciparum Indochina, OD700, 3 h (AID 1156); conditions: higher = more signal, called active from +8 up or from −8 down
[6] = PSAC antagonists in infected red cells, primary screen, cell-based, P. falciparum Indochina, OD700, 18 h (AID 1157); conditions: P. falciparum Indochina infected erythrocytes, osmotic lysis OD700, 18 h; higher = more signal, called active from +8 up or from −8 down
[7] = modulators of S6 phosphorylation in cells, primary screen, cell-based, A549, cytoblot, luminescence, serum-stimulated (AID 1158); conditions: A549 phospho-S6 cytoblot, 5 h, higher = more signal;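 also: serum-stimulated A549 lung adenocarcinoma cells; signal is phosphorylated S6 detected by cytoblot immunostaining with HRP secondary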
[8] = biological target: NADPH oxidase 2 (Homo sapiens) (UniProt P04839); experiment: NOX2-dependent H2O2 signal modulators, primary screen, NOX inhibitor project, cell-based, HEK293-NOX2, PMA-stimulated, Amplex Red fluorescence (AID 1159); conditions: 45 min, higher = more signal, called active from +8 up or from −8 down; also: test concentration not given here
[9] = biological target: NADPH oxidase 4 (Homo sapiens) (UniProt Q9NPH5); experiment: NOX4-dependent H2O2 signal modulators, primary screen, NOX inhibitor project, cell-based, HEK293-NOX4, tetracycline-induced, Amplex Red fluorescence (AID 1160); conditions: 45 min, higher = more signal, called active from +8 up or from −8 down
[10] = biological target: NADPH oxidase 5 (Homo sapiens) (UniProt Q96PH1); experiment: NOX5-dependent H2O2 signal modulators, primary screen, NOX inhibitor project, cell-based, HEK293-NOX5, Amplex Red fluorescence (AID 1161); conditions: HEK293-NOX5, ionomycin, 45 min, higher = more signal
[11] = A549 cell viability effects, profiling panel, calcein-AM fluorescence, 48 h, basal (AID 1162); conditions: higher = more signal; also: test concentration not given here
[12] = adipocyte viability effects, profiling panel, cell-based, 3T3-L1 adipocytes, calcein-AM fluorescence, 48 h, basal (AID 1163); conditions: 3T3-L1 adipocytes viability, higher = more signal; also: test concentration not given here
[13] = HepG2 cell viability effects, profiling panel, calcein-AM fluorescence, 48 h, basal (AID 1164); conditions: higher = more signal; also: test concentration not given here
[14] = MM1S cell viability effects, profiling panel, calcein-AM fluorescence, 48 h, basal (AID 1165); conditions: higher = more signal;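 also: viability of MM1S multiple myeloma cells under basal unstimulated conditions; test concentration not given here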
[15] = basal RPMI8226 viability, no added stimulus, profiling panel, cell-based, calcein-AM fluorescence, 48 h, PK04 Diversity Set (AID 1166); conditions: RPMI8226 myeloma viability, higher = more signal;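 also: cells grown under basal conditions without added stimulus; test concentration not given here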
[16] = basal HepG2 mitochondrial membrane potential changes, profiling panel, cell-based, JC-1 fluorescence, 24 h, 100 nL compound (AID 1167); conditions: higher = more signal; also: test concentration not given here
[17] = basal 3T3-L1 adipocyte mitochondrial potential changes, profiling panel, cell-based, JC-1 fluorescence, 3T3-L1 adipocytes, 24 h, 100 nL compound (AID 1168); conditions: JC-1 mitochondrial fluorescence, higher = more signal, called active from +8 up or from −8 down; also: test concentration not given here
[18] = basal RPMI8226 mitochondrial membrane potential changes, profiling panel, cell-based, JC-1 fluorescence, 24 h, 100 nL compound (AID 1169); conditions: RPMI8226 myeloma, JC-1 mitochondrial potential fluorescence, higher = more signal; also: test concentration not given here
[19] = basal MM1S mitochondrial membrane potential changes, profiling panel, cell-based, JC-1 fluorescence, 24 h, 100 nL compound (AID 1170); conditions: higher = more signal; also: test concentration not given here
[20] = A549 lung cancer cell viability effects, profiling panel, resazurin fluorescence, 24 h, PK04 Diversity Set (AID 1171); conditions: higher = more signal, called active from +8 up or from −8 down; also: test concentration not given here

Sequence of NADPH oxidase 4 (Homo sapiens) (Q9NPH5 whole entry, looked up): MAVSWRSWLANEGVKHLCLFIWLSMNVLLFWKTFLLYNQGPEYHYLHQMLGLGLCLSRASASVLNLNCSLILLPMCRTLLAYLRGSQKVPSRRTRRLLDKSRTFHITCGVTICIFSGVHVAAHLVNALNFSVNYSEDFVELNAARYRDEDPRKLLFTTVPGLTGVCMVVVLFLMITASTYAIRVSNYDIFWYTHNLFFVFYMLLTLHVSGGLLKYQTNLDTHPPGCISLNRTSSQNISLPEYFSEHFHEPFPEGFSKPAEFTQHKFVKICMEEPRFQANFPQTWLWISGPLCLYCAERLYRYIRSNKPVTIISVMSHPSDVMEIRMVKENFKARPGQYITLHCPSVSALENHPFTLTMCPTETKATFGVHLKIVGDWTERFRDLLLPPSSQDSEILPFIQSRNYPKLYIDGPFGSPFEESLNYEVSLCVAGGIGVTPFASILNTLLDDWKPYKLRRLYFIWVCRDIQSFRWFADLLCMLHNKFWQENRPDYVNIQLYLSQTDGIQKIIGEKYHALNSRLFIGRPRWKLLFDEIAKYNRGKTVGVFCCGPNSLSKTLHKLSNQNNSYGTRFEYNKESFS
Sequence of NADPH oxidase 2 (Homo sapiens) (P04839 whole entry, looked up): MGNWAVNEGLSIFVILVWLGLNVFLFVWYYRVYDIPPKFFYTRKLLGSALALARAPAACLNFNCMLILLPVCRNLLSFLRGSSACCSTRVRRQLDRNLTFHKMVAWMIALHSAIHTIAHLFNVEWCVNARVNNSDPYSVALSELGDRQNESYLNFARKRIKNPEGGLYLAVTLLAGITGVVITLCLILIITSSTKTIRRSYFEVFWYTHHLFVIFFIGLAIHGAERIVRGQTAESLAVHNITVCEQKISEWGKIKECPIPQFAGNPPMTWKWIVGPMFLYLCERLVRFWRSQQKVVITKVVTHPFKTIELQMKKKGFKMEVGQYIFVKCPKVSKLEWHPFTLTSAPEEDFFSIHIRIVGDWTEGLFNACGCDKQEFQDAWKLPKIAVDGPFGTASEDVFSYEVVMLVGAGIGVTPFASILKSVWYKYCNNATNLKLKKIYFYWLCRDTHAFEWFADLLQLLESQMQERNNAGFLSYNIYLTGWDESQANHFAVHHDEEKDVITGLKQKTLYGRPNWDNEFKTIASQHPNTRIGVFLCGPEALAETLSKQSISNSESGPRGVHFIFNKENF
Sequence of NADPH oxidase 5 (Homo sapiens) (Q96PH1 whole entry, looked up): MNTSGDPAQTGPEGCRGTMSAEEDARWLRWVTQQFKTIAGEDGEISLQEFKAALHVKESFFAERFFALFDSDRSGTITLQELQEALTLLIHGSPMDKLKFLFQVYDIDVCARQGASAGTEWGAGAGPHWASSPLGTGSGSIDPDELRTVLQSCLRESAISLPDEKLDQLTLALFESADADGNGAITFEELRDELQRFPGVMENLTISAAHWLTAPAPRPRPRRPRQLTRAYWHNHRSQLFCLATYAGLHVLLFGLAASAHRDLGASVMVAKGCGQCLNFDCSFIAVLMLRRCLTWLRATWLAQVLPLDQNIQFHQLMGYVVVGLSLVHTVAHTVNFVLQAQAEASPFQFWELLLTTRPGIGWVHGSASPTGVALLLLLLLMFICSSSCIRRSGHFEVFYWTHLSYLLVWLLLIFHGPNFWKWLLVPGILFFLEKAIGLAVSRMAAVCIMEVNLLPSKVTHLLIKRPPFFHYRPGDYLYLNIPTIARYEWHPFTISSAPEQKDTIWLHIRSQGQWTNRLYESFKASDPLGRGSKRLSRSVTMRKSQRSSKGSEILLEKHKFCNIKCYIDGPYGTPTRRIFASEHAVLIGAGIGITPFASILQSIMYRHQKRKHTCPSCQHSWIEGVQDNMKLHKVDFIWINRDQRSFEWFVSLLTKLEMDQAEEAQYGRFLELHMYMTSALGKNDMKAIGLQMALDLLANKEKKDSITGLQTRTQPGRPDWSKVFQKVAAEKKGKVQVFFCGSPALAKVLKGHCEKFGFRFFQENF

SMILES	z-score [1]	composite z-score [2]	z-score [3]	z-score [4]	z-score [5]	z-score [6]	z-score [7]	z-score [8]	z-score [9]	z-score [10]	z-score [11]	z-score [12]	z-score [13]	z-score [14]	z-score [15]	z-score [16]	z-score [17]	z-score [18]	z-score [19]	z-score [20]
COc1cc2c(cc1O)C(C)N(Cc1sc3ccccc3c1Cl)CC2 (stereo not given)	0.268 (inactive)	-0.145	4.05 (inactive)	2.4 (inactive)	0.334 (inactive)	1.85 (inactive)	-0.43	-3.7 (inactive)	-2.3 (inactive)	-3.2	0.0824	-0.0046	-0.0238	0.141	0.624	-1.08	-0.632 (inactive)	0.838	-0.995	-0.205 (inactive)
CN1C2C=C(c3ccc(CO)cc3)C(C3C(=O)N(C(N)=O)C(=O)C32)C1C1CC1 (stereo not given)	0.149 (inactive)	-0.104	0.944 (inactive)	0.411 (inactive)	-0.103 (inactive)	0.0864 (inactive)	-0.0656	-1.57 (inactive)	-1.29 (inactive)	-0.739	-0.497	0.0457	-0.157	0.341	-0.773	-0.391	-0.242 (inactive)	-0.482	0.326	0.182 (inactive)
COCCOC(=O)N1C(=O)[C@@]2(c3cc(C#CCNC(N)=O)ccc31)[C@H](c1ccc(O)cc1)N1[C@H](c3ccccc3)[C@H](c3ccccc3)OC(=O)[C@H]1[C@@H]2C(=O)N1CCc2cc(OC)c(OC)cc2C1	-0.872 (inactive)	0.208	1.67 (inactive)	0.13 (inactive)	0.018 (inactive)	0.148 (inactive)	-0.0879	1.15 (inactive)	-0.909 (inactive)	0.891	0.571	-0.065	-0.281	-0.72	0.542	-1.82	-0.338 (inactive)	0.0593	0.583	0.0875 (inactive)
COC(=O)[C@]1(Cc2ccccc2N=[N+]=[N-])N=C(c2ccc(OCCCO)cc2)O[C@@H]1c1ccccc1CN=[N+]=[N-]	-1.01 (inactive)	-0.0012	22.2 (active)	9.37 (active)	-0.732 (inactive)	2.26 (inactive)	0.76	-2.97 (inactive)	0.167 (inactive)	-2.43	-3.36	-0.677	-5.59	-3.59	-3.98	-1.76	-1.07 (inactive)	-1.16	-2.61	-2.26 (inactive)
COc1ccc(NN2C(C(O)c3ccccc3)C=CC3C(=O)N(C4CCCCC4)C(=O)C32)cc1 (stereo not given)	-0.775 (inactive)	0.0479	11.8 (active)	2.25 (inactive)	1.31 (inactive)	1.22 (inactive)	-0.388	-2.76 (inactive)	-2.65 (inactive)	-2.39	-0.408	-0.503	0.0544	-1.37	-1.82	-0.536	0.0258 (inactive)	-0.335	-0.253	1.67 (inactive)
O=C1OCC=C[C@H]2OC34C=CCN(Cn5nnc6ccccc65)C(=O)[C@H]3N(CCO)C(=O)[C@@H]4[C@@H]12 (stereo not given in full)	-0.683 (inactive)	-0.101	0.813 (inactive)	0.531 (inactive)	0.268 (inactive)	0.55 (inactive)	-0.376	1.17 (inactive)	0.99 (inactive)	1.38	0.0757	-0.529	0.344	0.897	0.209	-1.15	0.765 (inactive)	-0.462	-0.187	-0.822 (inactive)
COCCCNC(=O)[C@@]1(c2ccc([N+](=O)[O-])cc2)CC(=O)N(C2CCCCC2)[C@@H]1c1ccc(CO)cc1I	0.725 (inactive)	-0.208	12.6 (active)	1.35 (inactive)	3.44 (inactive)	1.11 (inactive)	0.107	1.78 (inactive)	0.381 (inactive)	2.07	1.22	0.944	0.857	-1.41	-0.0154	2.88	0.802 (inactive)	0.496	0.106	1.38 (inactive)
C=C(CCCC)/C(=C/C[C@@H](OC(C)=O)c1ccc(OCCO)cc1)c1cc(C(=O)OC)ccc1OC	-0.195 (inactive)	-0.0518	23.7 (active)	6.34 (inactive)	1.86 (inactive)	1.19 (inactive)	-0.265	-0.958 (inactive)	-1.43 (inactive)	-1.98	-0.144	-0.703	0.447	-3.33	-3.24	0.621	-1.5 (inactive)	-0.826	-1.3	0.293 (inactive)
O=C1C2C=CC(C(O)C(c3ccccc3)c3ccccc3)N(Nc3ccccc3F)C2C(=O)N1c1ccccc1 (stereo not given)	-1.6 (inactive)	0.235	2.23 (inactive)	1.25 (inactive)	0.663 (inactive)	0.852 (inactive)	-0.799	-1.34 (inactive)	-2.28 (inactive)	-1.87	-0.486	-0.368	0.355	-1.33	-0.0284	-1.7	-1.3 (inactive)	0.284	-0.73	-0.021 (inactive)
CC(C)(C)OC(=O)CC[C@@]1(C(=O)N2CCOCC2)N=C(c2ccc(OCCCO)cc2)O[C@@H]1c1ccccc1CN=[N+]=[N-]	0.409 (inactive)	0.85	27 (active)	14.9 (active)	-0.762 (inactive)	1.11 (inactive)	-0.449	0.825 (inactive)	2.1 (inactive)	2.05	-0.688	1.35	-0.261	-0.169	-1.58	0.259	-0.506 (inactive)	-0.546	-0.567	0.792 (inactive)
C[C@]12C(=O)N(CCO)[C@@H]3C(=O)N(c4ccc(Cl)cc4)CC=CC31O[C@@H]1/C=C\CCCOC(=O)C12 (stereo not given in full)	-0.295 (inactive)	0.161	0.505 (inactive)	0.176 (inactive)	0.228 (inactive)	0.359 (inactive)	-0.362	1.96 (inactive)	-0.22 (inactive)	2.65	0.614	1.38	0.488	0.971	-0.966	-0.646	-0.766 (inactive)	-0.129	1.61	-1.3 (inactive)
COC(=O)C(CC#Cc1ccc2c(c1)[C@]1(C(=O)N2)[C@H](c2ccc(OCCO)cc2)N2[C@H](c3ccccc3)[C@H](c3ccccc3)OC(=O)[C@H]2[C@@H]1C(N)=O)C(=O)OC	-0.763 (inactive)	0.0319	3.9 (inactive)	1.36 (inactive)	-0.623 (inactive)	0.615 (inactive)	-0.359	1.56 (inactive)	0.784 (inactive)	0.345	-0.729	0.251	-0.188	-2.2	-1.68	-0.68	0.81 (inactive)	-1.12	-0.927	-0.0032 (inactive)
COCCOC(=O)N1C(=O)[C@@]2(c3ccccc31)[C@H](C(=O)Nc1nc3ccccc3s1)[C@H]1C(=O)O[C@H](c3ccccc3)[C@H](c3ccccc3)N1[C@@H]2c1ccccc1OCCO	0.253 (inactive)	0.941	4.98 (inactive)	2.57 (inactive)	0.0618 (inactive)	1.95 (inactive)	-0.0149	1.91 (inactive)	-0.601 (inactive)	1.17	-0.905	0.679	-0.899	-0.975	-1.48	-2.27	2.21 (inactive)	-0.796	-0.61	0.101 (inactive)
O=C(O)C1=CC[C@H]2C(=O)N(c3ccccc3)C(=O)[C@@H]12	-0.569 (inactive)	0.348	0.61 (inactive)	1.11 (inactive)	-0.803 (inactive)	0.707 (inactive)	-1	0.536 (inactive)	-0.267 (inactive)	-0.253	-1.05	-0.261	-0.625	-0.911	-0.222	-0.915	-0.162 (inactive)	0.364	-1.46	0.64 (inactive)
CCOC(=O)C[C@H]1[C@H](OC(=O)c2ccc(-c3ccccc3)cc2)[C@@H](NC(=O)C2CCCCC2)c2cc(OCCCO)ccc2N1C(=O)Cc1ccc(OC)cc1	-0.815 (inactive)	0.0315	2.23 (inactive)	0.166 (inactive)	-0.816 (inactive)	0.0141 (inactive)	0.571	-0.289 (inactive)	1.21 (inactive)	0.732	-0.869	0.0396	-0.216	-0.581	-0.938	0.801	-0.199 (inactive)	0.823	0.488	-0.0129 (inactive)
Cc1ccc(S[C@]2(C(=O)NCC(C)C)CC(=O)N(C(C)C)[C@@H]2c2ccc(CO)cc2I)cc1	0.746 (inactive)	0.245	4.28 (inactive)	0.965 (inactive)	0.504 (inactive)	0.279 (inactive)	0.363	2.02 (inactive)	-0.511 (inactive)	1.9	1.97	0.508	0.867	-2.41	-2.03	0.978	0.953 (inactive)	-0.94	-1.19	0.677 (inactive)
C=CCC(OC(C)=O)[C@@H]1[C@@H](N(Cc2cccc3ccccc23)C(=O)c2ccc(C)cc2)c2cc(OCCCO)ccc2N1C(=O)Cc1ccc2ccccc2c1 (stereo not given in full)	2.62 (inactive)	0.167	0.483 (inactive)	-0.407 (inactive)	-0.419 (inactive)	-1.2 (inactive)	2.14	-2.56 (inactive)	1.08 (inactive)	2.41	0.396	1.05	1.55	0.83	0.986	3.54	0.598 (inactive)	0.152	-0.984	0.433 (inactive)
COc1ccc(CCNC(=O)[C@@H]2c3ccccc3C(=O)N(C(C)C)[C@H]2c2ccc(CO)cc2)cc1	1.73 (inactive)	-0.27	3.24 (inactive)	0.785 (inactive)	1.3 (inactive)	0.376 (inactive)	0.307	-0.219 (inactive)	0.821 (inactive)	0.338	2.2	1.29	0.188	-0.397	1.1	0.733	-0.232 (inactive)	-0.482	0.978	1.12 (inactive)
